Results on 72 molecules are retold here after PubChem BioAssay AID488890 (Southern Research Specialized Biocontainment Screening …, 2010).

The campaign covered roughly 320,000 compounds. About 1,300 (0.41%) were called active. Roughly 3% stayed inconclusive and do not appear here. The rule behind the calls is not given here. The list is a sample of the results. Potency and affinity values are given separately.

The test is described as follows: growth inhibition of non-replicating M. tuberculosis (AID 488890).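 Note: plate controls were DMSO cells for no effect and high antibiotic wells for full effect.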 The following applies: Mycobacterium tuberculosis non-replicating, at 25 µM, stronger effect = higher value.
Regarding `O=c1c2cc([N+](=O)[O-])cc([N+](=O)[O-])c2[nH]n1-c1ccccc1`, the inhibition (as a rule, the relative decrease from the control value, in per cent) is 5.65%.

As to `CC(=NNC(=O)COc1cccc(C)c1)c1cccnc1`, the inhibition worked out at 2.36%.

On to `COc1ccc(CNC(=O)C/C(C)=N/NC(=O)COc2cccc(C)c2)cc1`, for which the inhibition is -10.6%.

Regarding `O=S(=O)(Nc1c(O)ccc2ccccc12)c1ccc(F)cc1`, the inhibition was -1.3%.

Consider `O=S(=O)(Nc1ccc2c3c(cccc13)CC2)c1ccc(F)cc1`, for which the inhibition is 21.3%.

With `O=C(COc1ccc(Br)cc1)Nc1ccccc1N1CCCC1`, the inhibition was 26.6%.

On to `CCn1c(NC(=S)Nc2ccccc2)nc2ccccc21`, for which the inhibition was 57.9%.

For the molecule `CCn1c(CNC(=O)c2ccccc2)nc2ccccc21`, the inhibition is 2.98%.

In the case of `CCn1c(NC2CCCCC2)nc2ccccc21`, the inhibition worked out at 8.52%.

`CN(C)CCCn1c(NC(=O)C2CCCCC2)nc2ccccc21`: the inhibition is 24.1%.

`CCn1c(NC(=O)Nc2ccccc2OC)nc2ccccc21`: the inhibition is 43%.

Regarding `O=C(Nc1nc2ccccc2n1Cc1ccccc1)c1ccc(COc2ccccc2[N+](=O)[O-])o1`, the inhibition is -4.43%.

Turning to `CCn1c(NC(=O)c2ccc(COc3ccc(C)cc3[N+](=O)[O-])o2)nc2ccccc21`, the inhibition stood at 14%.

Consider `CCn1c(-c2nonc2NC(=O)c2ccccc2)nc2ccccc21`, for which the inhibition is 3.27%.

Regarding `COc1ccc(C(C)(C)NC(=O)C2CCC(=O)N(C3CCCC3)C2)cc1OC` (configuration not stated), the inhibition worked out at 1.54%.

With `O=C(O)c1cc(-c2ccc(Cl)cc2)n(-c2ccc(Cl)cc2)n1`, the inhibition stood at 28.3%.

In the case of `O=C(COC(=O)c1ccc(OC(F)F)cc1)Nc1cccc(S(=O)(=O)NC2=NCCC2)c1`, the inhibition is -15.4%.

Turning to `CN(C)S(=O)(=O)N1CCC(Oc2ccc(C(=O)N3C[C@H]4CC[C@H]3C4)cc2)CC1`, the inhibition was -6.7%.

As for `O=C(CCS(=O)(=O)Cc1ccccc1)NCC1CCCO1` (configuration not stated), the inhibition was -2.41%.

Take `CNC(=O)n1cc(C)c(-c2cccs2)n1`: the inhibition was determined as 3.54%.

As for `O=C(NCc1cccnc1)C1CCC(CNS(=O)(=O)c2cccc3nsnc23)CC1` (configuration not stated), the inhibition is -1.6%.

Regarding `CCOc1cc(S(=O)(=O)NC2CCCCC2)ccc1F`, the inhibition was found to be 22.4%.

For `C=CCn1c(SCC(=O)Nc2ccc(C(=O)O)cc2)nc2scc(-c3ccccc3)c2c1=O`, the inhibition was 6.43%.

As to `Cn1c(CCNC(=O)c2ccccc2)nc2ccccc21`, the inhibition is -11.6%.

Regarding `CCCn1c(CNC(=O)c2ccccc2)nc2ccccc21`, the inhibition stood at 1.31%.

As for `CCn1c(C)nc2cc(C(=O)N/N=C/c3ccc(OC)cc3)ccc21`, the inhibition is -1.99%.

In the case of `O=C(Nc1nc2ccccc2n1CCN1CCOCC1)c1ccccc1`, the inhibition was 78.5%.

On to `CCn1c(/C=N/Nc2ccc(C(=O)O)cc2)nc2ccccc21`, for which the inhibition was 5.68%.

With `Cn1c(NC(=O)c2cccnc2)nc2ccccc21`, the inhibition was 74.7%.

Regarding `Cc1ccc(-n2nc3c(=O)n(CCCC(=O)NCc4ccc(Cl)cc4)nc(C)c3c2C)cc1`, the inhibition worked out at 52.4%.

Take `Cc1ccc(C(C(=O)NC2CCCC2)N(C(=O)c2csnn2)c2ccccc2)o1` (configuration not stated): the inhibition came out at 9.58%.

In the case of `O=[N+]([O-])c1cccc(/C=N\N2CCN(Cc3ccccc3Cl)CC2)c1`, the inhibition is -2.97%.

Take `O=C(COc1ccc(Br)cc1)N1CCC(c2ccccc2)C1` (configuration not stated): the inhibition was determined as 68%.

For `COC(=O)C1(C)CN(S(=O)(=O)c2ccc(C)cc2)c2cc(OC)ccc2C1=O` (configuration not stated), the inhibition came out at 35.5%.

As for `CC1=NCCN1S(=O)(=O)c1ccc(Br)c(C)c1`, the inhibition stood at 1.05%.

Consider `O=[N+]([O-])c1ccc(Oc2cccc(C(F)(F)F)c2)nc1`, for which the inhibition stood at 65.4%.

As to `O=S(=O)(c1cccc(C(F)(F)F)c1)c1ccc(O)cn1`, the inhibition was 0.61%.

Turning to `Cc1cc(Sc2ccc([N+](=O)[O-])cn2)ccc1Br`, the inhibition stood at 12.1%.

`CCOc1ccc(CCNC(=O)COC(=O)Cn2cnc3ccccc3c2=O)cc1OCC`: the inhibition was determined as 18.2%.

Consider `COc1ccccc1CNC(=O)COC(=O)COc1ccccc1Cc1ccccc1`, for which the inhibition amounted to 25.1%.

For the molecule `O=C(Nc1cccc(-n2cnnn2)c1)c1ccoc1COc1ccc(Cl)cc1`, the inhibition amounted to 5.71%.

In the case of `CSc1ccccc1C(=O)C1CCCN(S(=O)(=O)c2c(C)noc2C)C1` (configuration not stated), the inhibition is -0.64%.

In the case of `c1ccc(Nc2c(-c3ccco3)nc3ccccn23)cc1`, the inhibition is 43.1%.

In the case of `Cc1ccc(Nc2c(-c3ccco3)nc3ccccn23)cc1`, the inhibition was found to be 43.3%.

With `CCOc1ccc(S(=O)(=O)N(CC(=O)NCc2cccnc2)c2ccc(F)cc2)cc1`, the inhibition worked out at 1.08%.

For `CCN(C[C@H]1N[C@@](CC)(C(=O)OC)[C@H]2C(=O)N(C)C(=O)[C@@H]12)C(=O)Nc1ccc(C)cc1`, the inhibition was 3.1%.

For the molecule `O=C(O)C1CC(=O)N(c2ccc3c(c2)OCCO3)C1` (configuration not stated), the inhibition was -10.2%.

As to `O=C1c2ccccc2NC(c2ccc3c(c2)OCCO3)N1c1ccc2c(c1)OCCO2` (configuration not stated), the inhibition was 29.3%.

Consider `CN1CCN(c2ccc(CNC(=O)c3ccc4c(c3)OCCO4)cc2)CC1`, for which the inhibition is -0.49%.

Take `Cc1cc(Cl)ccc1NC(=O)COC(=O)c1nc2nccc(C)n2n1`: the inhibition is -0.03%.

As for `COc1cc2c(cc1OC)CN(C(=O)CCC(=O)c1ccc(F)cc1)CC2`, the inhibition turned out to be 19.6%.

As to `O=C(CCN1CCOCC1)c1ccccc1`, the inhibition was determined as 75.5%.

Turning to `O=C(NCCN1CCOCC1)c1ccc(Cl)cc1`, the inhibition is -1.14%.

Regarding `COc1cc2c(cc1OC)CN(CCOc1ccc(Br)cc1)CC2`, the inhibition worked out at 17.6%.

With `CC(CN1CCOCC1)OC(=O)c1ccccc1` (configuration not stated), the inhibition is -8.24%.

In the case of `O=C(NCCCN1CCOCC1)c1ccc(Br)cc1`, the inhibition turned out to be 17.1%.

As to `O=C(CN1CCOCC1)c1ccc(Br)cc1`, the inhibition is 61.8%.

`CC(CN1CCCC1)OC(=O)c1ccc(Br)cc1` (configuration not stated): the inhibition is -10.6%.

On to `O=C(CCc1ccccc1)Nc1ccccc1F`, for which the inhibition was found to be 18.9%.

With `COc1ccccc1N(C(=O)CNC(=O)c1ccco1)C(C(=O)NC1CCCC1)c1ccncc1` (configuration not stated), the inhibition was found to be 2.47%.

On to `CSc1cccc(NC(=O)CCNS(=O)(=O)c2ccc3[nH]c(=O)oc3c2)c1`, for which the inhibition is -8.71%.

Regarding `O=C(NCCCN1CCOCC1)c1cc2c([nH]c3ccccc32)c(-c2cccc(Br)c2)n1`, the inhibition was 77.1%.

With `CN=C1S/C(=C/c2cn(CC(=O)OC)c3ccccc23)C(=O)N1C`, the inhibition came to 47.1%.

Take `O=C(O)C1CC(=O)N(CCOc2ccccc2)C1` (configuration not stated): the inhibition is -0.16%.

As to `CC1CCC(NC(=O)CCNC(=O)c2ccc(Br)cc2)CC1` (configuration not stated), the inhibition turned out to be 67.6%.

As to `Cn1cnnc1Sc1ccc(C(=O)NCCC23CC4CC(CC(C4)C2)C3)cc1[N+](=O)[O-]`, the inhibition is 33.9%.

Turning to `COc1ccc(C(C)C)cc1S(=O)(=O)NCC1CCCO1` (configuration not stated), the inhibition was determined as 16%.

In the case of `CC1CCCN(CCOc2ccc(Br)cc2)C1` (configuration not stated), the inhibition came to 16.9%.

As to `CC1CCCN(CCC(=O)Nc2ccc(Br)cc2)C1` (configuration not stated), the inhibition worked out at 10.6%.

Regarding `COc1ccc(OC)c2c1CC(C)(C)NC2=O`, the inhibition was -28.9%.

For `COc1ccc(/C=C2/SC(=S)N(CCCC(=O)Nc3ccc(O)cc3)C2=O)cc1`, the inhibition turned out to be 71.1%.

With `COc1ccc(/C=C2\SC(=S)N(CCCC(=O)Nc3ccc(O)cc3)C2=O)cc1`, the inhibition was 53.3%.
